In all, about 360,000 compounds went through this assay and about 17,000 (4.7%) were called active. Another 5% or so got no clear call; they are omitted. This excerpt belongs to a sample that is enriched for actives. Values without a mark were called inactive. No stated cut-off is given here; in the data, active means activity change below about -50%; inconclusive means mostly about -30% to -49%; inactive means weaker than that.
On the % scale 0 is the no-effect control and ±100 the full control effect.

This assay in a line: qHTS for Inhibitors of Inflammasome Signaling: IL-1-beta AlphaLISA Primary Screen. The settings on record: THP-1 LPS/ATP IL-1B secretion, 16 h; at 57.5 µM, active compounds read low. The procedure, abridged:
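Secreted IL-1B measured by AlphaLISA bead assay after 16 h compound exposure of THP-1 cells; compounds (final up to 57.5 uM) added 1 h before LPS (250 ng/mL) and ATP (1.25 mM) stimulation; lower signal means less secretion.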
In the case of `C=CCC[C@@H](Cc1ccc(F)cc1)C(=O)OC[C@@H](C)NC(=O)[C@H](CC=C)CC(=O)N(CCO)Cc1ccccc1`, the activity change was -24.1%.

In the case of `CCn1ccnc1CN(C)Cc1nc(-c2ccc3c(c2)OCO3)no1`, the activity change is 1.77%.

As to `N#C/C(=C(\O)C(F)(F)F)c1nnc2n1CCCCC2`, the activity change was 11.5%. Take `CCn1c(SCC(=O)N2CCCC2=O)nc2ccccc21`: the activity change was -4.32%. The result for `CCOC(=O)C(=CNc1cccc(C)n1)C(=O)OCC` reads 16.2%. As for `Cc1cc(OCCCCOc2ccc(C#N)cc2)ccc1[N+](=O)[O-]`, the activity change was 0%. The figure for `COc1ccc(NC(=O)c2cc(-c3ccc(C)o3)nc3ccccc23)cc1` is -5.74%; for `COc1ccc(-c2csc(Cc3nc(O)cs3)n2)cc1` it is -95.7% (active).

As for `Cc1c(C#N)c(NC(=O)c2ccccc2)n(Cc2ccccc2)c1C`, the activity change is -78.4% (active).

With `Nc1nnc(SCC(=O)Nc2ccc3nc(SCC(=O)Nc4ccccc4)sc3c2)s1`, the activity change is -29.4%.

As for `CC(C)Sc1nc(N)nc2c1ncn2C1OC(CO)C(O)C1O` (configuration not stated), the activity change was 16%.

For `COc1ccc(N2CC(C(=O)NCCN3C(=O)S/C(=C\c4cccnc4)C3=O)CC2=O)c(OC)c1` (configuration not stated), the activity change was -26.5%. In the case of `O=S1(=O)CSCS(=O)(=O)C1`, the activity change is -18.2%.

Turning to `CN(C)C(=O)c1cccc(-c2cnc3c(NC=O)cc(-c4ccc(C(=O)N5CCOCC5)cc4)cn23)c1`, the activity change is -14.1%. The result for `O=C(Nc1ccc(OC(F)(F)F)cc1)c1ccc2c(c1)no[n+]2[O-]` reads -96.1% (active); that for `Cc1cc(N2CCCC2)ccc1NC(=O)COc1ccc(Cl)cc1`, 2.28%; that for `CCOC(=O)N(C)c1c(CC)nc2c(OCc3ccccc3C(=O)OC)cccn12`, 6.05%. On to `CN(Cc1ccccc1F)C(=O)C(Cc1ccccc1)NC(=O)c1ccccc1` (configuration not stated), for which the activity change is -84.2% (active). As for `O=C(Cc1ccc(Cl)cc1)NC1CCS(=O)(=O)C1` (configuration not stated), the activity change is -6.66%. Consider `Cc1csc(=O)n1CCC(=O)OCC(=O)Nc1ccc(N2CCOCC2)cc1`, for which the activity change was 0%. Regarding `O=C(Nc1ccc(F)cc1)C(=O)c1cn(CC(=O)N2CCOCC2)c2ccccc12`, the activity change was 8.7%. As for `Cc1ccc(O)c(CNc2nc3ccccc3n2C)c1`, the activity change was -11.8%. Take `COC(=O)c1cc(S(=O)(=O)NC2CCN(Cc3ccccc3)CC2)cn1C`: the activity change is -1.73%. As to `O=C(Nc1nnc(-c2ccccc2)o1)c1cc(-c2cccs2)nc2ccccc12`, the activity change is 23%. For the compound `O=C(Cn1cc(-c2nnnn2-c2ccc(Cl)cc2)c(=O)c2ccccc21)c1ccccc1`, the activity change was 33.2%. As for `COc1ccc(CCNCc2c(-c3ccccc3)n(C)c3ccccc23)cc1`, the activity change is -97.2% (active). The result for `CCCn1c(N)c(C(=O)CSc2nnc(Cc3cccs3)n2C2CC2)c(=O)[nH]c1=O` reads -3.66%; that for `CC(C)(C)N1C(=O)c2c(C(=O)OCc3ccccc3)[nH]c(-c3ccccc3)c2C1=O`, 11.9%; that for `O=C1Nc2ccccc2NC(c2ccc3c(c2)OCO3)=C1N(Cc1ccc(F)cc1)C(=O)c1ccco1`, -23.7%. Consider `Cc1ccc(S(=O)(=O)NN=C2CC(C)(C)CC(=O)C2(C)C)cc1`, for which the activity change is 0.854%. The figure for `COc1cc2c(cc1OC)C(c1cccc([N+](=O)[O-])c1)=NCC2` is -7.18%; for `Cn1c(Nc2ccc(F)cc2)nc2cc(-c3ccsc3)sc2c1=O` it is 19.8%. On to `Cc1ccccc1S(=O)(=O)NC(=O)C1(C)CCN1C(=O)C1(c2ccccc2)CCCC1` (configuration not stated), for which the activity change was 31.4%. As to `O=C(NCc1nnc(SCC(=O)N2CCC(Cc3ccccc3)CC2)o1)c1ccco1`, the activity change was -92.1% (active). The result for `CC1(Oc2ccc(Cl)cc2)CCN(Cc2csc3ccccc23)C1` (configuration not stated) reads 17.7%.

As to `O=C(CCl)Nc1cccc(CP(=O)(c2ccccc2)c2ccccc2)c1`, the activity change is -99.8% (active).

On to `CCOn1c(=O)c(=O)n(O)c2ccccc21`, for which the activity change was 33.6%.

In the case of `COc1ccc(-c2ccc3c(c2)[C@@H]2C[C@H](N(C)S(=O)(=O)c4ccccc4)[C@H]([C@H](C)O)C(=O)N2CC3)cc1`, the activity change is -14.6%. The result for `COc1ccc(CC(=O)Nc2nc(-c3ccc(F)c(F)c3)cs2)cc1OC` reads -67.5% (active); that for `COc1ccc(C2CC(c3cccs3)=NN2C(=O)CSc2nnc(N)s2)cc1OC` (configuration not stated), -61.5% (active); that for `COCCNC(=O)C1(C)CCCN(Cc2cccc(F)c2)C1` (configuration not stated), -12.6%. For `COc1ccc(Oc2cn[nH]c2-c2ccc(OC)cc2O)cc1`, the activity change was -82.8% (active). The figure for `COC(=O)c1sccc1N/N=C(\C)c1ccc(F)c(Cl)c1` is 13.1%; for `CCCCN1C(=O)C(CC(=O)NC(c2ccccc2)c2ccccc2)CC(C(=O)N2CCOCC2)=C1C` (configuration not stated) it is 14.9%; for `COc1ccc(C(=O)CCC(=O)Nc2cccnc2)c(OC)c1` it is -9.85%. On to `Cc1ccc(S(=O)(=O)CCC(=O)OCC(=O)N(C)Cc2ccccc2)cc1`, for which the activity change was 8.91%. The figure for `CN(O)C(=S)c1ccccc1` is -116% (active); for `O=C1NC[C@H](CCCCN2CCN(CCc3ccccc3)C(=O)C2=O)N(CC2CCCCC2)C1=O` it is -14.3%. The figure for `COc1ccc(NC(=O)C2(C)Cc3c(-c4ccc(C(N)=O)cc4)ccnc3O2)cc1` (configuration not stated) is 0%; for `O=S(=O)(Nc1ccc(O)c2ccccc12)c1ccc(OC(F)(F)F)cc1` it is -70.3% (active); for `Cn1c(=O)c2c(nc(OCc3cccnc3)n2Cc2ccccc2)n(C)c1=O` it is -9.43%. With `Cc1cccc(C)c1NC(=O)C(c1cccc2ccccc12)n1c(=O)c(-c2ccco2)nc2ccccc21` (configuration not stated), the activity change is 7.42%. The figure for `O=C(O)CC1(CC(=O)Nc2cccc(C(F)(F)F)c2)CCCC1` is 16.7%; for `Cc1ccc(NC(=S)NC(=O)c2ccc(-c3ccccc3)cc2)c(C)c1` it is -50.2% (active); for `O=C(c1cnc(Cl)c(Cl)c1)N1CCN(S(=O)(=O)c2ccc(F)cc2)CC1` it is -12.3%. The result for `COc1cc(OC)cc(C(=O)NCCSCc2ccc(Cl)cc2)c1` reads 0.652%; that for `COc1ccc(CC(NC(C)=O)C(=O)NC2CCN(C(=O)c3ccc(Cl)cc3)CC2)cc1` (configuration not stated), 23.6%. For the compound `CC(=O)c1cccc(NC(=S)N2CCCC2)c1`, the activity change is 24.4%. The result for `CN1CCN(C2Cc3ccc(Cl)cc3Sc3ccc(F)cc32)CC1` (configuration not stated) reads -63.5% (active); that for `COc1ccc(CN2C(=O)C(CC(=O)NCCCCc3ccccc3)CC(C(=O)N3CCOCC3)=C2C)cc1` (configuration not stated), -11%.

With `CCC1=C(OC(=O)N(CC)CC)N2C(=O)OC(=NCC3CC3)[C@]2(C)[C@H]2C1=CC[C@H]1C(=O)N(CC(=O)OC)C(=O)[C@H]12`, the activity change is 25%. As for `CCCc1c(C)nc2scc(-c3ccc(Cl)cc3)n2c1=O`, the activity change is 26.4%. The figure for `COc1ccc(Cl)cc1NC(=O)NCC1CCN(Cc2ccccc2F)CC1` is -22.8%; for `O=C(COc1ccc(Cl)cc1)N1CCN(c2cccc(C(F)(F)F)c2)CC1` it is -4.57%. For `CCOC(=O)C1=C(CSc2nnnn2C)N(C)C(=O)NC1c1ccccc1` (configuration not stated), the activity change was 25.6%. Turning to `Cc1ccc(NC(=O)N2CCC(c3nc4c(nnn4Cc4c(F)cccc4Cl)c(=O)[nH]3)CC2)cc1`, the activity change is -69% (active).

Regarding `COC1C(CO)OC(n2cnc3c(=S)nc(N)[nH]c32)C1O` (configuration not stated), the activity change was 2.88%.

Consider `COc1ccc2nc(C)cc(Nc3cccc(C(=O)O)c3)c2c1`, for which the activity change was 10.8%.

With `CC1(C(=O)NCC2CCOCC2)Cc2c(-c3cccc(C(N)=O)c3)ccnc2O1` (configuration not stated), the activity change is 40.9%. Take `CC(C)(O)C1=C[N+](=O)CC=C1`: the activity change is 16.1%. As for `CC(C)=CCCC1(C)C=Cc2c(ccc3c2[nH]c2cc(O)c(C)cc23)O1` (configuration not stated), the activity change is -71.6% (active). On to `CCC(C)Sc1nc2c(c(=O)[nH]c(=O)n2C)n1CC(O)COc1cccc2ccccc12` (configuration not stated), for which the activity change was 23.6%. The result for `CC(=O)NN=C(C)c1ccc(NC(=O)C2CC2)cc1` reads -22.8%. Regarding `CC(=O)Nc1ccc(S(=O)(=O)N2CCC(NC(=O)c3ccccc3)CC2)cc1`, the activity change is 7.08%.

Turning to `C=CCNC(=O)CCCC(=O)NCC=C`, the activity change is 0%. Consider `CN(CC(=O)Nc1ccc(Cl)cc1)C(=O)CNC(=O)c1ccc2ccccc2c1`, for which the activity change is -102% (active). The figure for `CCCCCCn1c(=O)n2n(c1=O)C[C@]1(OC(=O)NCc3ccc(OC)c(OC)c3)CN(S(=O)(=O)c3ccc(C)cc3)C[C@]1(O)C2` is -2.71%. Take `CCc1c(N=O)c(-c2ccccc2)n(O)[n+]1[O-]`: the activity change was -4.78%. The result for `O=[N+]([O-])c1ccc(COc2ccccc2CN2CCOCC2)cc1` reads -17.6%. Turning to `CCCCCCCCN1C(=O)[C@H](CC(=O)NCC23CC4CC(CC(C4)C2)C3)C[C@@]2(C(=O)OC)CCCCC=C12`, the activity change is -29.6%.

For `COc1ccc(S(=O)(=O)N2CCCCCC2)cc1C(=O)N(C)Cc1cccc(OC)c1OC`, the activity change was -8.59%. The result for `C=C(C)COc1ccc(-c2nc(N)ncc2-c2ccccc2OC)c(O)c1` reads -26.4%. For `Cc1nc2c(OCc3ccc(Cl)cc3)cccn2c1N(C)Cc1cccs1`, the activity change is -66.3% (active). On to `Cc1sc2ncnc(SCC(=O)NC3CCS(=O)(=O)C3)c2c1C` (configuration not stated), for which the activity change was -4.05%.

In the case of `COc1ccc(-c2cc(NC=O)c3ncc(-c4cccc(C(=O)N(C)C)c4)n3c2)c(OC)c1`, the activity change is 47.4%. For the compound `O=C(C1=C[C@H](c2coc3ccccc3c2=O)C[C@H](OCc2ccc(CO)cc2)O1)N1CCN(Cc2ccccc2)CC1`, the activity change was -63.5% (active).

Take `OC(c1ccc(F)cc1)c1ncc(-c2cccc(C(F)(F)F)c2)[nH]1` (configuration not stated): the activity change is -20.2%.

Turning to `CC(=O)OCC1(O)CC23CCC4c5ccoc5CCC4(C)C2CCC1C3` (configuration not stated), the activity change is -29.5%. As for `O=C(Nc1ccc(Cl)c(C(F)(F)F)c1)C1Cc2c(-c3ccccc3Oc3ccccc3)ccnc2O1` (configuration not stated), the activity change is -13.9%. The result for `Cc1ccc(NC(=O)Cn2c(C)csc2=O)cc1` reads -15.7%; that for `CCCC(=O)Nc1ncnc2c1ncn2[C@@H]1O[C@@H]2OP(=O)(O)OC[C@H]2[C@H]1OC(=O)CCC`, 0%. The result for `COc1ccc(C)cc1S(=O)(=O)NC1CCCCC1` reads -4.98%.

The values above are taken from PubChem BioAssay AID743279 (National Center for Advancing Translational Sciences (NCATS), 2014).
